Source: article PMC7862700, “An all-to-all approach to the identification of sequence-specific readers for epigenetic DNA modifications on cytosine”

What follows are sequences tested against T1, ELF3 (Homo sapiens, UniProt P78545 1-371) (assay: DAPPL (digital affinity profiling via proximity ligation, sequencing); 10 mM Tris-HCl pH 7.5, 50 mM NaCl, 1 mM DTT, 4% glycerol, room temperature, 30 min; GST-TFs on glutathione beads, 16-mer random dsDNA library, 0.1% formaldehyde crosslink after washing; high values mean tight binding). Details: protein: recombinant; tags: N-terminal GST; dsDNA, one strand shown.
T1 sequence: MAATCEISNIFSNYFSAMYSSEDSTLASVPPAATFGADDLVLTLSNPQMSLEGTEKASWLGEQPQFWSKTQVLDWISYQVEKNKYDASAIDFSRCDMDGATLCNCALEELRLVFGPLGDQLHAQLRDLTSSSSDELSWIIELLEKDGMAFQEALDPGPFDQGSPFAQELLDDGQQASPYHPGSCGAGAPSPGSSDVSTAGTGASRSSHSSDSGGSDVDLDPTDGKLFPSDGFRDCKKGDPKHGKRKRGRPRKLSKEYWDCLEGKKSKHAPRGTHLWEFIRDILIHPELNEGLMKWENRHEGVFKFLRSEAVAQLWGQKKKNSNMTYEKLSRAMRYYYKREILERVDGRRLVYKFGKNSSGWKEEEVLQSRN
How it was run: (§1)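 The binding signal reported is, for every hexamer, its read frequency for a factor over its read frequency for the tag-only sample. Reads came from pools of yeast-expressed, GST-fused human transcription factors on glutathione beads, barcoded with DNA and mixed with that sample, which were incubated with 200 nmole of a random double-stranded 16-mer DNA library in Tris/NaCl/DTT/glycerol buffer at room temperature for 30 min. After washing, the pools were crosslinked with 0.1% formaldehyde, proximity-ligated with BsaI/T4 ligase for 1 h at 37 °C, PCR-amplified and sequenced on an Illumina NextSeq500.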
With GTAGCC the binding signal was 1.06 fold enrichment (6-mer frequency, TF over GST control). In the case of CCTAGT, the binding signal is reported as 1.04 fold enrichment (6-mer frequency, TF over GST control). In the case of TAGTCA, the binding signal is reported as 1.07 fold enrichment (6-mer frequency, TF over GST control). In the case of GACCCC, the binding signal is reported as 1.04 fold enrichment (6-mer frequency, TF over GST control). In the case of ACAAGT, the binding signal is reported as 1 fold enrichment (6-mer frequency, TF over GST control). In the case of GCGGCA, the binding signal is reported as 1.01 fold enrichment (6-mer frequency, TF over GST control). CCGTTA was tested, and the binding signal was 1.01 fold enrichment (6-mer frequency, TF over GST control). In the case of GAAAGC, the binding signal is reported as 1.06 fold enrichment (6-mer frequency, TF over GST control). ACCAAG was tested, and the binding signal was 1.14 fold enrichment (6-mer frequency, TF over GST control). TCATAG was tested, and the binding signal was 1.04 fold enrichment (6-mer frequency, TF over GST control). For GTCAAA, the binding signal was 1 fold enrichment (6-mer frequency, TF over GST control). For AGCCCA, the binding signal was 1.04 fold enrichment (6-mer frequency, TF over GST control). GACTTG was tested, and the binding signal was 1.08 fold enrichment (6-mer frequency, TF over GST control). With CGGCAC the binding signal was 1.1 fold enrichment (6-mer frequency, TF over GST control). GTATCG was tested, and the binding signal was 1.13 fold enrichment (6-mer frequency, TF over GST control). In the case of TGCGTC, the binding signal is reported as 1.03 fold enrichment (6-mer frequency, TF over GST control). CTAGTG was tested, and the binding signal was 1.01 fold enrichment (6-mer frequency, TF over GST control). For AGTTTA, the binding signal was 1.11 fold enrichment (6-mer frequency, TF over GST control).

The sequences below were run against CRX (Homo sapiens, UniProt O43186 1-299) in the same assay as above. Details: protein: recombinant; tags: N-terminal GST; dsDNA, one strand shown.
Chain of CRX (O43186 whole entry): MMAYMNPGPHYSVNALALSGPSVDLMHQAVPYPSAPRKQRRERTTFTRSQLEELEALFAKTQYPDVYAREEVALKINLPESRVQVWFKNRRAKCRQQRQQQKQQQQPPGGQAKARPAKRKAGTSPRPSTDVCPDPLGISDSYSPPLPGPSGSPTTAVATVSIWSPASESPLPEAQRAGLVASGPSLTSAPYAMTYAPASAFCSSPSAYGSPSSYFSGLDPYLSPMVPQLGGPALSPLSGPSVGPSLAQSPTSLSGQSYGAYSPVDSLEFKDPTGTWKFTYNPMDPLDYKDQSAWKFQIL
How it was run: as §1
For GATAAC, the binding signal was 1.13 fold enrichment (6-mer frequency, TF over GST control). AGGCCT was tested, and the binding signal was 1.07 fold enrichment (6-mer frequency, TF over GST control). TTGGGA was tested, and the binding signal was 1.04 fold enrichment (6-mer frequency, TF over GST control). AGCCCA was tested, and the binding signal was 1.05 fold enrichment (6-mer frequency, TF over GST control). In the case of AGGCTA, the binding signal is reported as 1.19 fold enrichment (6-mer frequency, TF over GST control). For GCGGCT, the binding signal was 1.05 fold enrichment (6-mer frequency, TF over GST control). AGTTTA was tested, and the binding signal was 1.08 fold enrichment (6-mer frequency, TF over GST control).

What follows are sequences tested against ETV1 (Homo sapiens, UniProt P50549 1-477) in the same assay as above. Details: protein: recombinant; tags: N-terminal GST; dsDNA, one strand shown.
Chain of ETV1 (P50549 whole entry): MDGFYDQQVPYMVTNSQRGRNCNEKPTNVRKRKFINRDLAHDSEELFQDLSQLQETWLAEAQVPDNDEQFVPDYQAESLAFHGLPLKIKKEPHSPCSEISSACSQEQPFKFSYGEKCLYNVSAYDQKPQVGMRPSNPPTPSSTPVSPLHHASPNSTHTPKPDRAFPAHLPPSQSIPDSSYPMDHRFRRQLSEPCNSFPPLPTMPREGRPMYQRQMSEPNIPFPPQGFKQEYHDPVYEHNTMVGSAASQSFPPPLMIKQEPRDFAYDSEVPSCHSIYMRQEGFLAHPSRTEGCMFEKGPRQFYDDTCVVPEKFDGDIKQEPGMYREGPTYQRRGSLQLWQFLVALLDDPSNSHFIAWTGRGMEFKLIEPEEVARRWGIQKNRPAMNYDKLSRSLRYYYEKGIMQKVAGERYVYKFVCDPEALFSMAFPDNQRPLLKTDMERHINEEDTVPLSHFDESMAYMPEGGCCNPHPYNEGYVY
How it was run: as §1
GTAGCC was tested, and the binding signal was 1 fold enrichment (6-mer frequency, TF over GST control). CCTAGT was tested, and the binding signal was 1.02 fold enrichment (6-mer frequency, TF over GST control). GTCAAA was tested, and the binding signal was 1 fold enrichment (6-mer frequency, TF over GST control). With AGTTTA the binding signal was 1.04 fold enrichment (6-mer frequency, TF over GST control).

The sequences below were run against T2, ERF (Homo sapiens, UniProt P50548 1-548) in the same assay as above. Details: protein: recombinant; tags: N-terminal GST; dsDNA, one strand shown.
T2 sequence: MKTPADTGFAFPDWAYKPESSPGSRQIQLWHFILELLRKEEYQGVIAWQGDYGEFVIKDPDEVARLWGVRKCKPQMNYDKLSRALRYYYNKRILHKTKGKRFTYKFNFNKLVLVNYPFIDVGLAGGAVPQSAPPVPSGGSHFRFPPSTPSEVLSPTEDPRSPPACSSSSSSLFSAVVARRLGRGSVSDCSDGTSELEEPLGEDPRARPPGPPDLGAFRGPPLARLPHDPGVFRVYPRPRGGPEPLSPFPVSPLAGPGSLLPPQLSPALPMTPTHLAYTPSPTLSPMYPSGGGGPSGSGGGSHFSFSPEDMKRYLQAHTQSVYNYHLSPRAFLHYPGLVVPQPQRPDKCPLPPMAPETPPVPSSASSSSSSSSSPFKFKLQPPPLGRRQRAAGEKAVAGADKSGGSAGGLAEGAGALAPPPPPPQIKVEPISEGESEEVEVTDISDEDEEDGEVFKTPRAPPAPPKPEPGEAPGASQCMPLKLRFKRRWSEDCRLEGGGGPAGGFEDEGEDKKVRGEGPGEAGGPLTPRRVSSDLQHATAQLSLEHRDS
How it was run: as §1
For CCTAGT, the binding signal was 1 fold enrichment (6-mer frequency, TF over GST control). For TCATAG, the binding signal was 1 fold enrichment (6-mer frequency, TF over GST control). GCGGCT was tested, and the binding signal was 1.08 fold enrichment (6-mer frequency, TF over GST control). With AGTTTA the binding signal was 1.01 fold enrichment (6-mer frequency, TF over GST control).

What follows are sequences tested against T3, ETV7 (Homo sapiens, UniProt Q9Y603 1-341) in the same assay as above. Details: protein: recombinant; tags: N-terminal GST; dsDNA, one strand shown.
T3 sequence: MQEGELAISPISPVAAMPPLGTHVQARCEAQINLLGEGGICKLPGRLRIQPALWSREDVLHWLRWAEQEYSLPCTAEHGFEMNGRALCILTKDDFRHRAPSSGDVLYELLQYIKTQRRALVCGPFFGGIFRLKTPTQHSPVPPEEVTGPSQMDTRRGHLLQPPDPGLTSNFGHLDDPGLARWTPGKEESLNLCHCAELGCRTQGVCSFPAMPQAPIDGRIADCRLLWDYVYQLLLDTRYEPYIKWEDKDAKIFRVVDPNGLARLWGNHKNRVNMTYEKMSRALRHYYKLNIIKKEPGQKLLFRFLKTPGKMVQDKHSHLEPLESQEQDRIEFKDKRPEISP
How it was run: as §1
In the case of AGGCCT, the binding signal is reported as 1.01 fold enrichment (6-mer frequency, TF over GST control). For CGGCAC, the binding signal was 1 fold enrichment (6-mer frequency, TF over GST control). With TGCGTC the binding signal was 1.04 fold enrichment (6-mer frequency, TF over GST control). AGTTTA was tested, and the binding signal was 1.02 fold enrichment (6-mer frequency, TF over GST control).

What follows are sequences tested against ETV6 (Homo sapiens, UniProt P41212 1-452) in the same assay as above. Details: protein: recombinant; tags: N-terminal GST; dsDNA, one strand shown.
Chain of ETV6 (P41212 whole entry): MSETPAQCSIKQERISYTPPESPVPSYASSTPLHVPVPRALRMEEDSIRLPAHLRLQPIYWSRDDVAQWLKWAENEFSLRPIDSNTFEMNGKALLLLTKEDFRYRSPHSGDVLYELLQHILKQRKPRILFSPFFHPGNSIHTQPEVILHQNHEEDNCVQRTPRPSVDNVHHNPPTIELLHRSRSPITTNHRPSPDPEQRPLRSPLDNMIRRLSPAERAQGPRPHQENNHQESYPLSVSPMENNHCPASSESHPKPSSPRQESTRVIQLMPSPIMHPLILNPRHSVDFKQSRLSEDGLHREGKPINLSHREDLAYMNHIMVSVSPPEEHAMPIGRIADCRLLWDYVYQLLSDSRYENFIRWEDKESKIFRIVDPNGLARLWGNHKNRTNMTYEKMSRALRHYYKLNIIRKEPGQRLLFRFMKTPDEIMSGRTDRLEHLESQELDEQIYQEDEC
How it was run: as §1
For CGGCAC, the binding signal was 1.02 fold enrichment (6-mer frequency, TF over GST control). With GCGGCT the binding signal was 1 fold enrichment (6-mer frequency, TF over GST control). With AGTTTA the binding signal was 1.12 fold enrichment (6-mer frequency, TF over GST control).
